# Source: PubChem BioAssay (National Center for Advancing Translational Sciences (NCATS))
# Sampled rows, rich in hits. Any-hit rate of the full collection: about 3%.
# PLK1 PBD block – PLK1 (human) polo-box domain binding inhibition; Potency, µM, without a hit: max response, negative = inhibition, most hits filed as inhibitors; 2.8% of 360,000 active; AID 720504; Plk1 PBD binding of FITC phosphopeptide, fluorescence polarization; P53350; note: series mostly up to about 57 µM; nearly all actives have a fitted effect of over 65% in size
# ALOX12 inh – inhibitors of human 12S-lipoxygenase ALOX12 | purified 12hLO, xylenol orange hydroperoxide absorbance | Potency, µM (top dose mostly 108 µM), for the others: at the top dose activity change, negative = inhibition, actives largely listed as inhibitors | 1.1% of 580,000 active | AID 1671190
# Target sequence (P18054 whole entry, looked up): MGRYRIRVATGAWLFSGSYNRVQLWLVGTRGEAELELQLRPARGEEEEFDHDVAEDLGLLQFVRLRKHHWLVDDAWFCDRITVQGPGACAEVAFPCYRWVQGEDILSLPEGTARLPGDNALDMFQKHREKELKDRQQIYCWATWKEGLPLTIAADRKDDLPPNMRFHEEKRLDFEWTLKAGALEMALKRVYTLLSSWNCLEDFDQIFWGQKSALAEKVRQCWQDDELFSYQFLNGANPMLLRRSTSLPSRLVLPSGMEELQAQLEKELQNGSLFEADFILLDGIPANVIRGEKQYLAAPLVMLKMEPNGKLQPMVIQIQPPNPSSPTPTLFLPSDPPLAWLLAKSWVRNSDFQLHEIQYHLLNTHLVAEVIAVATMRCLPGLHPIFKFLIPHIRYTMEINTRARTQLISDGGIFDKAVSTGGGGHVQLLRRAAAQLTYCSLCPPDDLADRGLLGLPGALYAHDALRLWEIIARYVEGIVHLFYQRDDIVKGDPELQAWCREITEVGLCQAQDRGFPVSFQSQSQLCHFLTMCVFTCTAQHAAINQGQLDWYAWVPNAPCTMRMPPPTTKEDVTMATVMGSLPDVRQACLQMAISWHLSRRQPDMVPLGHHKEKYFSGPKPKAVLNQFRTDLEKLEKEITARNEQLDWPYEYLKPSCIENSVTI
#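 Purified human 12hLO at 150 nM in 25 mM Hepes, 0.01% Triton X-100, pH 7.0, preincubated 15 min at room temperature with compound. Reaction started with 40 uM arachidonic acid, 30 min at room temperature. Hydroperoxide measured by Fe-xylenol orange, 573/405 nm absorbance ratio.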
# VDR inhibitor – blocks the human vitamin D receptor | P11473 | VDR-SRC2-3 peptide fluorescence polarization, 2 h | Potency, µM, for inactives: max response, negative = inhibition, most hits filed as inhibitors | 0.93% of 400,000 active | AID 504847
#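 Fluorescence polarization assay measuring small-molecule disruption of VDR binding to the coregulator peptide SRC2-3. Compounds were pin-transferred (23 nl) into the reagent mix and incubated 2 h at room temperature before reading.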
# GCN5L2 inh – GCN5L2 (KAT2A) acetyltransferase inhibition; Potency, µM (top dose mostly 58.9 µM), inactives show at the highest dose activity change, negative = inhibition, actives largely listed as inhibitors; GCN5L2 HAT assay, ThioGlo1 CoA-SH fluorescence; 0.21% of 390,000 active; Q92830; AID 504327
#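 GCN5L2 (20nM final) in 50mM HEPES, 0.1mM EDTA pH 7.5, 0.01% Tween-20 was preincubated 15 min at room temperature with compound, then given ThioGlo1 (50uM), H3(1-25) peptide (75uM) and acetyl-CoA (70uM); CoA-thiol fluorescence (Ex340/Em540) was read at 0 and 20 min.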
# * marks the source's active call; other numbers are inactive results; i = inactive; ? = inconclusive; nt = no result shown; [ ] = another dose, or the depositor's remark. Calls come from the whole dose curve; as a rule, active = well fitted curve in the direction sought with a large enough effect; inconclusive = small, poorly fitted or top-dose-only effect, or another doubt; inactive = no such curve, though single readings can be large; an effect the other way counts as inactive or inconclusive. % is set by controls: 0 for no effect and ±100 for the full control effect; potency is the fitted concentration of half-maximal effect.
SMILES,PLK1 PBD block,ALOX12 inh,VDR inhibitor,GCN5L2 inh
Cc1ccc(S(=O)(=O)N2CCOCC2)cc1NC(=O)CSc1ccccn1,30µM*,-17%,-4%,-17%
Cc1ccc(-c2cc(-c3ccc(F)cc3)c(C#N)c(N)n2)o1,?,7.1µM*,?,-15%
CC(NC(=O)COc1ccc([N+](=O)[O-])cc1)c1ccccc1 (stereo unspecified),12µM*,-10%,-14%,2%
Cc1ccc(-c2cc(C(=O)Nc3ccc(S(=O)(=O)Nc4nccs4)cc3)c3ccccc3n2)c(C)c1,5.3µM*,6%,-23%,-22%
CC(=O)NC1=NN(C(C)=O)C(c2ccc(C)cc2)S1 (stereo unspecified),-13%,1%,-10%,-1%
CN(C)C(CNC(=O)c1ccc([N+](=O)[O-])cc1Cl)c1ccco1 (stereo unspecified),-1%,?,-1%,-1%
Cc1ccc(OCc2nc(CCN(C)C(=O)c3ccccc3C(F)(F)F)no2)cc1C,nt,4%,nt,nt
Cc1ccc(S(=O)(=O)Cc2ccc(C(=O)O)o2)cc1,19µM*,?,-15%,-8%
Clc1ccc(-c2nc(CSc3ccccn3)cs2)cc1,-23%,-4%,nt,nt
N#C/C(=C/c1ccc(OC(F)F)cc1)C(=O)Nc1cc(Cl)ccc1Cl,nt,-17%,nt,nt
Cc1ccc(C(=O)NNC(=O)CSc2nc(N)cc(N)n2)cc1,27µM*,-28%,0%,-1%
C/C=C/CSc1nc2c(c(=O)[nH]c(=O)n2C)n1CCOC,nt,-7%,nt,nt
CC(C)C(=O)Nc1cccc(NC(=S)NC(=O)c2ccccc2Cl)c1,-9%,-1%,-12%,?
Cn1c(SCC(=O)Nc2ccc(Br)cc2F)nc2c(=O)[nH]cnc21,nt,39%,nt,nt
COc1ccc2nc(N3C(=O)C(O)=C(C(=O)c4ccco4)C3c3ccccc3OC)sc2c1 (stereo unspecified),?,?,2%,-21%
CCOc1ccc(C(=O)OCC(=O)NCC(F)(F)F)cc1,nt,21%,nt,nt
Nc1c(S(=O)(=O)O)cc(NC(=O)c2ccccc2)c2c1C(=O)c1ccccc1C2=O,21µM*,nt,?,-17%
CCCn1nc2cc(C(=O)NC3CCCc4ccccc43)ccc2c1OCC (stereo unspecified),-6%,-11%,-9%,10µM*
CCCc1ccc(C(=O)NNc2ccc(F)cc2)cc1,-2%,18µM*,-27%,-9%
CCc1c(C)sc(NC(=O)c2c(F)cccc2F)c1C#N,nt,-7%,nt,nt
CC(C)N1C(=O)CC(Nc2ccc(N3CCOCC3)cc2)C1=O (stereo unspecified),-10%,-29%,6%,-3%
CCCCN1CCc2c([nH]c3c(C)cccc23)C1=O,3.4µM*,?,14µM*,-4%
Cc1ccc(CNc2oc(COc3ccccc3F)nc2C#N)cc1,nt,0%,nt,nt
NS(=O)(=O)c1ccc(NC(=S)N2CCC(Cc3ccccc3)CC2)cc1,13µM*,nt,?,-6%
CC[C@@H]1Cc2[nH][nH]c(=O)c2[C@@H](c2ccc(F)cc2)O1,-2%,0%,nt,nt
SMILES,PLK1 PBD block,ALOX12 inh,VDR inhibitor,GCN5L2 inh
O=C1CC(c2ccccc2)CC(O)=C1C=Nc1ccccc1 (stereo unspecified),24µM*,-10%,-1%,-11%
COc1cc(/C=C/C(=O)NCCN2CCOCC2)cc(OC)c1OC,0%,-12%,-8%,1%
Cc1cccc(-c2nc3n(CC(=O)N4CCCCCC4)c(C)cc(=O)n3n2)c1,nt,28%,nt,nt
CC(=O)N1CCC(C2CCN(Cc3cccc(C)c3)C2)CC1 (stereo unspecified),nt,61%,nt,nt
CCCCn1c(NC(=O)c2ccccc2Cl)c(C#N)c2nc3ccccc3nc21,27µM*,0%,45µM*,-11%
Cc1noc(C)c1COC(=O)CCN1c2ccccc2Sc2ccccc21,21µM*,0%,?,-13%
CC1=NOC2(C1)N(C)c1ccccc1C2(C)C (stereo unspecified),-7%,-2%,3%,-4%
N#Cc1c2nc3ccccc3nc2n2cc(NC(=O)c3ccc(F)cc3)ccc12,0%,40µM*,-6%,-18%
O=c1c(C(c2ccc(Cl)cc2)c2c(O)nc3n(c2=O)CCS3)c(O)nc2n1CCS2,27µM*,0%,?,-16%
Oc1ccc(N=Nc2ccccc2)o1,?,26%,89µM*,-5%
COc1ccccc1NC(=O)CCn1nc(-c2ccccc2)c2ccccc2c1=O,nt,-2%,56µM*,-10%
Cc1sc(N)c(C(=O)c2ccccc2)c1C,3.8µM*,24%,?,-3%
O=C(NCC1CN(CC2CC2)CC12CN(c1ccccc1)C2)Nc1ccccc1 (stereo unspecified),nt,13%[176 µM],nt,nt
Fc1ccc(NC(=S)NN=Cc2ccccc2Cl)cc1,-1%,50µM*,-10%,nt
CC(C)=CCC1=C(OCC(=O)O)C(=O)c2ccccc2C1=O,30µM*,-30%,?,-2%
CC(C)n1c(CSCc2ccc(Cl)cc2Cl)n[nH]c1=S,?,45µM*,-12%,-7%
Cn1sccc1=O,15µM*,-3%,16µM*,?
CCCOC(=O)CNC(=O)c1cc(OC)cc(OC)c1,nt,-5%,nt,nt
Cc1ccc(OCCOCCOc2cccc3cccnc23)c(Br)c1,27µM*,-24%,i,-3%
Cc1ccc(NC(=O)CCCc2ccccc2)c([N+](=O)[O-])c1,-4%,-4%,-12%,-17%
Cc1ccc(Nc2cc(C)c3c(O)cccc3n2)cc1C,-1%,?,15%,-17%
Fc1ccc(-c2cnc3n2C[C@H](CNCc2ccc4c(c2)OCO4)OC3)cc1,nt,22µM*,nt,nt
CSCCC1NC(=O)N(CC(=O)Nc2ccc(N3CCCCC3)cc2)C1=O (stereo unspecified),-18%,17%,-2%,-2%
